Drawing on PubChem BioAssay (NCI), this text covers growth inhibition for ten compounds.

Compounds without any hit were thinned out: in the full panel of roughly 79,000, 15% have a hit. Unmarked numbers belong to inactive results. Calls of active or inactive are those of the source. Rule as the data show it: active = growth inhibition above about 70%; inactive = the rest.

Assay [1] in a line: NCI Yeast Anticancer Drug Screen. Data for the rad50 strain (AID 155).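 Also: 0% = growth of vehicle-only cultures of the same strain.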 Conditions: S. cerevisiae rad50 strain growth inhibition, stronger effect = higher value. The method in brief:
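Cells are treated with compound, grown, and their growth is then scored against vehicle-only cultures of the same repair-deficient yeast strain.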

The nature of assay [2]: NCI Yeast Anticancer Drug Screen. Data for the mec2-1 strain (AID 157). Conditions: S. cerevisiae mec2-1 strain, stronger effect = higher value. The method in brief: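 Mutant yeast (mec2-1) grown with compound; growth inhibition relative to vehicle control reported.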
Assay [3] in a line: NCI Yeast Anticancer Drug Screen. Data for the sgs1 mgt1 strain (AID 161).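 Also: 0% = growth of cultures given vehicle only.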 Conditions: S. cerevisiae sgs1 mgt1 strain, stronger effect = higher value. The method in brief: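 Growth of a repair-deficient yeast mutant was monitored after compound treatment and expressed as inhibition relative to vehicle-treated cultures.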
The nature of assay [4]: NCI Yeast Anticancer Drug Screen. Data for the cln2 rad14 strain (AID 165).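 Also: 0% = growth equal to vehicle treated cultures.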 Conditions: S. cerevisiae cln2 rad14 strain, stronger effect = higher value. The method in brief:
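Readout is yeast growth inhibition versus vehicle-treated controls, using a strain with cln2 and rad14 alterations exposed to compound.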

The nature of assay [5]: NCI Yeast Anticancer Drug Screen. Data for the bub3 strain (AID 167). As to conditions: S. cerevisiae bub3 mutant strain, stronger effect = higher value. The method in brief:
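Part of a panel of yeast mutants defective in DNA damage repair or cell cycle regulation. Each strain is grown with compound, and inhibition is calculated relative to solvent-treated cultures.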

Assay [6] can be described thus: NCI Yeast Anticancer Drug Screen. Data for the mlh1 rad18 strain (AID 175). As to conditions: S. cerevisiae mlh1 rad18 strain growth inhibition, stronger effect = higher value. The method in brief:
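Genetically defined yeast (DNA repair-deficient) exposed to compounds; growth inhibition determined relative to vehicle.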

Setting [7] is: at 5.0 µM (retest, dose inferred, filed as 0.5).
[8] abbreviates: at 50.0 µM (retest, dose inferred, filed as 5.0).

Take `O=C(CNc1ccc(Cl)cc1)Nn1c(-c2ccccc2)nc2ccccc2c1=O`: the growth inhibition in assay [1] (setting [7]) is 8%; in assay [1] (setting [8]), 29%; in assay [1] (at 50.0 µM), 64.7%; in assay [2] (setting [7]), -9%; in assay [2] (setting [8]), 42%; in assay [2] (at 50.0 µM), 56.6%. Moreover, the growth inhibition was 10% in assay [3] (setting [7]); 30% in assay [3] (setting [8]); 79% (active) in assay [3] (at 50.0 µM); 11% in assay [4] (setting [7]); 32% in assay [4] (setting [8]); 45.2% in assay [4] (at 50.0 µM). Also, the growth inhibition in assay [5] (setting [7]) is -7%; in assay [5] (setting [8]), 31%; in assay [5] (at 50.0 µM), 62.1%; in assay [6] (setting [7]), 4%; in assay [6] (setting [8]) it was 51%; in assay [6] (at 50.0 µM), 81.3% (active).

Turning to `CN(C)CC/C(=N\Nc1ccc(Cl)cc1Cl)c1ccccc1`, the growth inhibition was 90% (active) in assay [1] (setting [7]); 99% (active) in assay [1] (setting [8]); 99.5% (active) in assay [1] (at 50.0 µM); 79% (active) in assay [2] (setting [7]); 100% (active) in assay [2] (setting [8]); 99.5% (active) in assay [2] (at 50.0 µM). Besides, the growth inhibition in assay [3] (setting [7]) was 97% (active); in assay [3] (setting [8]), 100% (active); in assay [3] (at 50.0 µM) it was 99.5% (active); in assay [4] (setting [7]) it was 95% (active); in assay [4] (setting [8]), 99% (active); in assay [4] (at 50.0 µM), 99.2% (active). Besides, the growth inhibition is 96% (active) in assay [5] (setting [7]); 100% (active) in assay [5] (setting [8]); 99.5% (active) in assay [5] (at 50.0 µM); 96% (active) in assay [6] (setting [7]); 100% (active) in assay [6] (setting [8]); 99.2% (active) in assay [6] (at 50.0 µM).

Turning to `C=C1CC(C)(C)C(c2ccccc2)OC1=O` (stereo not given), the growth inhibition was 1% in assay [1] (setting [7]); 60% in assay [1] (setting [8]); 53% in assay [1] (at 50.0 µM); 7% in assay [2] (setting [7]); 80% (active) in assay [2] (setting [8]); 31.7% in assay [2] (at 50.0 µM). The growth inhibition in assay [3] (setting [7]) is 8%; in assay [3] (setting [8]) it was 98% (active); in assay [3] (at 50.0 µM), 97.1% (active); in assay [4] (setting [7]), -4%; in assay [4] (setting [8]) it was 25%; in assay [4] (at 50.0 µM), 5.55%. Also, the growth inhibition was -7% in assay [5] (setting [7]); 80% (active) in assay [5] (setting [8]); 73.5% (active) in assay [5] (at 50.0 µM); 13% in assay [6] (setting [7]); 87% (active) in assay [6] (setting [8]); 77.8% (active) in assay [6] (at 50.0 µM).

`[O-][n+]1ccccc1Sc1nc(Sc2cccc[n+]2[O-])nc(Sc2cccc[n+]2[O-])n1`: the growth inhibition is 98% (active) in assay [1] (setting [7]); 99% (active) in assay [1] (setting [8]); 89.8% (active) in assay [1] (at 50.0 µM); 99% (active) in assay [2] (setting [7]); 99% (active) in assay [2] (setting [8]); 91.7% (active) in assay [2] (at 50.0 µM). Besides, the growth inhibition in assay [3] (setting [7]) is 99% (active); in assay [3] (setting [8]), 98% (active); in assay [3] (at 50.0 µM), 92.7% (active); in assay [4] (setting [7]) it was 98% (active); in assay [4] (setting [8]), 98% (active); in assay [4] (at 50.0 µM), 90% (active). Besides, the growth inhibition in assay [5] (setting [7]) was 98% (active); in assay [5] (setting [8]), 99% (active); in assay [5] (at 50.0 µM), 90.3% (active); in assay [6] (setting [7]) it was 100% (active); in assay [6] (setting [8]), 99% (active); in assay [6] (at 50.0 µM), 88.4% (active).

Turning to `CC(C)C1=CC23CCC4C(C)(C(=O)O)CCCC4(C)C2CC1c1c(O)ccc(O)c13` (stereo not given), the growth inhibition in assay [1] (setting [7]) was 30%; in assay [1] (setting [8]), 98% (active); in assay [1] (at 50.0 µM) it was 99.3% (active); in assay [2] (setting [7]), 75% (active); in assay [2] (setting [8]), 100% (active); in assay [2] (at 50.0 µM), 99.3% (active). The growth inhibition was 51% in assay [3] (setting [7]); 99% (active) in assay [3] (setting [8]); 99.3% (active) in assay [3] (at 50.0 µM); 28% in assay [4] (setting [7]); 98% (active) in assay [4] (setting [8]); 99.2% (active) in assay [4] (at 50.0 µM). Further, the growth inhibition is 31% in assay [5] (setting [7]); 99% (active) in assay [5] (setting [8]); 99.2% (active) in assay [5] (at 50.0 µM); 81% (active) in assay [6] (setting [7]); 99% (active) in assay [6] (setting [8]); 99% (active) in assay [6] (at 50.0 µM).

On to `CC(C)(C)c1cc(C(P(=O)(c2ccccc2)c2ccccc2)P(=O)(c2ccccc2)c2ccccc2)cc(C(C)(C)C)c1O`, for which the growth inhibition in assay [1] (setting [7]) is 3%; in assay [1] (setting [8]), 96% (active); in assay [1] (at 50.0 µM) it was 97.9% (active); in assay [2] (setting [7]), -5%; in assay [2] (setting [8]) it was 92% (active); in assay [2] (at 50.0 µM), 93.7% (active). In addition, the growth inhibition in assay [3] (setting [7]) is -8%; in assay [3] (setting [8]) it was 97% (active); in assay [3] (at 50.0 µM), 98.1% (active); in assay [4] (setting [7]), 2%; in assay [4] (setting [8]), 88% (active); in assay [4] (at 50.0 µM) it was 94.7% (active). Also, the growth inhibition is -4% in assay [5] (setting [7]); 93% (active) in assay [5] (setting [8]); 96.3% (active) in assay [5] (at 50.0 µM); -3% in assay [6] (setting [7]); 92% (active) in assay [6] (setting [8]); 96.7% (active) in assay [6] (at 50.0 µM).

On to `CCc1ccccc1SC(C)=O`, for which the growth inhibition in assay [1] (setting [7]) was 6%; in assay [1] (setting [8]), 55%; in assay [1] (at 50.0 µM) it was 29.9%; in assay [2] (setting [7]) it was 13%; in assay [2] (setting [8]) it was 70% (active); in assay [2] (at 50.0 µM), 62%. Further, the growth inhibition in assay [3] (setting [7]) is 3%; in assay [3] (setting [8]), 42%; in assay [3] (at 50.0 µM), 44.5%; in assay [4] (setting [7]) it was 11%; in assay [4] (setting [8]) it was 69%; in assay [4] (at 50.0 µM), 59.9%. The growth inhibition in assay [5] (setting [7]) is 7%; in assay [5] (setting [8]), 77% (active); in assay [5] (at 50.0 µM) it was 80.9% (active); in assay [6] (setting [7]) it was 1%; in assay [6] (setting [8]) it was 60%; in assay [6] (at 50.0 µM) it was 65.3%.

`COc1cc(C=O)c(C=O)cc1OC`: the growth inhibition was 8% in assay [1] (setting [7]); 74% (active) in assay [1] (setting [8]); 69.9% in assay [1] (at 50.0 µM); 6% in assay [2] (setting [7]); 40% in assay [2] (setting [8]); 50.2% in assay [2] (at 50.0 µM). For the same compound, the growth inhibition was 3% in assay [3] (setting [7]); 79% (active) in assay [3] (setting [8]); 52.5% in assay [3] (at 50.0 µM); 9% in assay [4] (setting [7]); 84% (active) in assay [4] (setting [8]); 89.2% (active) in assay [4] (at 50.0 µM). Moreover, the growth inhibition in assay [5] (setting [7]) was 5%; in assay [5] (setting [8]), 87% (active); in assay [5] (at 50.0 µM), 73.5% (active); in assay [6] (setting [7]), 16%; in assay [6] (setting [8]), 87% (active); in assay [6] (at 50.0 µM) it was 74.5% (active).

As to `CN(C)CC(CN(C)C)C(=O)C1CCCCC1`, the growth inhibition in assay [1] (setting [7]) was 25%; in assay [1] (setting [8]), 90% (active); in assay [1] (at 50.0 µM) it was 81.2% (active); in assay [2] (setting [7]), 2%; in assay [2] (setting [8]) it was 96% (active); in assay [2] (at 50.0 µM) it was 94.7% (active). For the same compound, the growth inhibition is -9% in assay [3] (setting [7]); 71% (active) in assay [3] (setting [8]); 76.8% (active) in assay [3] (at 50.0 µM); 19% in assay [4] (setting [7]); 89% (active) in assay [4] (setting [8]); 10.3% in assay [4] (at 50.0 µM). Further, the growth inhibition is 7% in assay [5] (setting [7]); 98% (active) in assay [5] (setting [8]); 23.2% in assay [5] (at 50.0 µM); 12% in assay [6] (setting [7]); 95% (active) in assay [6] (setting [8]); 96.6% (active) in assay [6] (at 50.0 µM).

With `CCCCCCC(O)CCOC(C)=O` (stereo not given), the growth inhibition in assay [1] (setting [7]) was -3%; in assay [1] (setting [8]), -3%; in assay [1] (at 50.0 µM) it was -19.4%; in assay [2] (setting [7]), 4%; in assay [2] (setting [8]) it was 0%; in assay [2] (at 50.0 µM) it was -13.2%. The growth inhibition in assay [3] (setting [7]) is 1%; in assay [3] (setting [8]), -3%; in assay [3] (at 50.0 µM) it was -2.15%; in assay [4] (setting [7]), 2%; in assay [4] (setting [8]) it was -11%; in assay [4] (at 50.0 µM) it was -14.8%. Besides, the growth inhibition is 4% in assay [5] (setting [7]); 1% in assay [5] (setting [8]); 33.1% in assay [5] (at 50.0 µM); -3% in assay [6] (setting [7]); 4% in assay [6] (setting [8]); -1.6% in assay [6] (at 50.0 µM).
